Assay results published in PubChem BioAssay (NCI).
Compounds without any hit were thinned out: in the full panel of roughly 79,000, 15% have a hit. Values without a mark were called inactive. Activity calls are given as the source filed them. Cut-off read from the data, not from the text of the source: active = growth inhibition above about 70%; inactive = the rest.

How the values were obtained:
[1] = NCI Yeast Anticancer Drug Screen. Data for the rad50 strain (AID 155);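 note: 0% = growth of vehicle-only cultures of the same strain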; settings: S. cerevisiae rad50 strain growth inhibition; at 50.0 µM; active compounds read high
Summary of the method: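 Genetically altered yeast (DNA repair pathway); compound treatment; growth inhibition vs vehicle ctrl.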

[2] = NCI Yeast Anticancer Drug Screen. Data for the mec2-1 strain (AID 157); settings: S. cerevisiae mec2-1 strain, at 50.0 µM, active compounds read high
Summary of the method: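 Vehicle-treated cultures served as reference for growth inhibition of compound-exposed mec2-1 yeast.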

[3] = NCI Yeast Anticancer Drug Screen. Data for the sgs1 mgt1 strain (AID 161);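 note: 0% = growth of cultures given vehicle only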; settings: S. cerevisiae sgs1 mgt1 strain, at 50.0 µM, active compounds read high
Summary of the method: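 Mutant yeast exposed to compound; growth scored against vehicle-only wells.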

[4] = NCI Yeast Anticancer Drug Screen. Data for the cln2 rad14 strain (AID 165);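 note: 0% = growth equal to vehicle treated cultures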; settings: S. cerevisiae cln2 rad14 strain, at 50.0 µM, active compounds read high
Summary of the method: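 Each compound was tested on cln2 rad14 yeast. Inhibition of growth was calculated against vehicle-exposed controls.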

[5] = NCI Yeast Anticancer Drug Screen. Data for the bub3 strain (AID 167); settings: S. cerevisiae bub3 mutant strain, at 50.0 µM, active compounds read high
Summary of the method: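 Yeast carrying a defined mutation is treated with each compound, and growth is compared with that of vehicle-exposed cells to give inhibition.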

[6] = NCI Yeast Anticancer Drug Screen. Data for the mlh1 rad18 strain (AID 175); settings: S. cerevisiae mlh1 rad18 strain growth inhibition; at 50.0 µM; active compounds read high
Summary of the method: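 Vehicle-treated cultures served as the reference for growth inhibition in a yeast strain carrying DNA damage repair alterations exposed to each compound.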

SMILES | growth inhibition [1] | growth inhibition [2] | growth inhibition [3] | growth inhibition [4] | growth inhibition [5] | growth inhibition [6]
CSC1=Nc2cccnc2Nc2cscc21 | -9.25% | -6% | 22.1% | 9.65% | -3.8% | 25.1%
C/C=C/COc1cc2c(cc1C(C)c1ccc(OC)cc1)OCO2 (stereo not drawn) | -9.3% | -0.95% | -6.15% | 24.4% | -3.85% | -1.2%
CCCOc1ncnc2nc[nH]c12 | 7.3% | -6.05% | 1.55% | -6.4% | 5.3% | 19.7%
CN(C)CCCC1c2ccccc2Oc2ccc(C(F)(F)F)cc21 (stereo not drawn) | -9.45% | -28.4% | -11.9% | -25.1% | 41.9% | 31.2%
NC(=S)CNC(=O)c1ccccc1 | -28.6% | -33.1% | -29.3% | -9.55% | -11.8% | 9.6%
O=c1n(-c2ccccc2)c(=O)n2n1C1C=CC2C23C=CC12CCCC3 (stereo not drawn) | 13.8% | 7.85% | 9.05% | 12% | 26.2% | 22.8%
COc1nc2ccccc2nc1OC | -14.1% | -8.75% | -5.5% | -14.8% | 4.45% | 4%
Cn1cnc([N+](=O)[O-])c1Sc1nc2ncccc2[nH]1 | -5.6% | -7.1% | -20.1% | 16.6% | -8.9% | 0%
O=C(/C=C/c1ccccc1)N(Cc1ccccc1)c1ccccc1 | 94.3% (active) | 96.7% (active) | 96.7% (active) | 93.5% (active) | 95.2% (active) | 95.6% (active)
COc1ccc(CC(N)C(=O)OC(C)C)cc1 (stereo not drawn) | -16.3% | -12.3% | -5.05% | -36% | 11% | 1.4%
CCOCCN1CCN(CCOCC)CC1 | -11.9% | -9.75% | -9.65% | -18.4% | 27.6% | 14%
CCCCCCCCCCCC(=O)c1c(O)cccc1O | -10.1% | -16.1% | 7.75% | 16.9% | 10.7% | -20.1%
COc1cc(Cl)c(CC(=O)c2c[nH]c3ccccc23)cc1OC | 10.6% | -27.1% | -17.8% | -31.7% | -29.2% | 20.6%
CCOC(=O)C1C(c2ccc(Br)cc2)N(Cc2ccccc2)C(c2ccc(Br)cc2)C(C(=O)OC)S1(=O)=O (stereo not drawn) | -42.2% | -49.5% | -16.6% | -25.1% | -21.4% | -22.1%
COc1ccc(CCN2C(CC(=O)c3ccccc3)CCCC2CC(=O)c2ccccc2)cc1OC (stereo not drawn) | -8.05% | -10.4% | -0.9% | -0.2% | 0.65% | -2.75%
Cn1c(=O)c(C(c2ccccc2)c2c(O)c3ccccc3n(C)c2=O)c(O)c2ccccc21 | 12.1% | 6.5% | -19.2% | -34% | 2.8% | 15.8%
CCn1c2ccccc2c2nnc(NCCCO)nc21 | -14.7% | -31.3% | -16.5% | -1.25% | -51.7% | 7.55%
N#CC1C(=O)NC(=O)C(C#N)C1c1ccc(Cl)cc1Cl (stereo not drawn) | 38.9% | 10.1% | 32.6% | 22.1% | -3.55% | 19.9%
COc1ccc(OC)c(N2C(=O)C(=O)C(C(C)=O)C2=O)c1 (stereo not drawn) | 27.7% | -1.95% | 7.15% | 25.1% | 7.65% | 16.5%

SMILES | growth inhibition [1] | growth inhibition [2] | growth inhibition [3] | growth inhibition [4] | growth inhibition [5] | growth inhibition [6]
COC(=O)C(C)C1Sc2ccccc2NC1=O (stereo not drawn) | 4.6% | 1.85% | -17.3% | -4% | -16.6% | 2.6%
O=C1C(NS(=O)(=O)c2ccccc2)=C(N(Cc2ccccc2)Cc2ccccc2)C(=O)c2ccccc21 | 9.1% | 7.4% | 26.1% | 2.1% | 8.95% | -6.75%
CSc1nc2c(nc(N)n2C2OC(CO)C(O)C(O)C2O)c(=O)[nH]1 (stereo not drawn) | -13.7% | 8.45% | -1.85% | -1.2% | -6.2% | -8.9%
CN(C=O)c1c(F)cc(C(=O)O)cc1F | 3.05% | 4.1% | -3.3% | 4.1% | -6.65% | 8.15%
C1CCC(NCCNC2CCCCC2)CC1 | 11.8% | -16.9% | 5.5% | 18.6% | -2.8% | 10.3%
O=C1Nc2ccc3[nH]ncc3c2C1=O | 11.7% | -0.65% | -2.45% | -11.8% | -9.55% | 7.6%
CC1=Nc2ccccc2NC(C)(C)C1 | 30.1% | 23.4% | 29.5% | 13.9% | 15.2% | 20.4%
C/C(=N\NC(=S)Nc1cccc2cccc(S(=O)(=O)O)c12)c1ccccn1 | 3.4% | -0.35% | -18.2% | -5.55% | -7.4% | 2.85%
Cn1c(Nc2ccccc2)c([N+](=O)[O-])c(=O)n(C)c1=O | -11.8% | -7.35% | -5% | -18.2% | -2.15% | -27.6%
C/C=C(/C)C(=O)OC12CC(C)C3(O)C(C=C(CO)C[C@]4(O)C(=O)C(C)=CC34)C1C2(C)C (stereo partly drawn) | 16.2% | 1.3% | -12.6% | -0.45% | 7.5% | 1.35%
CCOC(=O)C1NC(=O)C(C(=O)OCC)C1C(C)C (stereo not drawn) | 9.45% | 20.9% | 0.35% | -8.25% | -4.05% | -9.05%
CC(=O)NN | -5.25% | 0.45% | -0.8% | -1.65% | 11.5% | -16.1%
[Br][Pt+2][Br].[NH-]c1ccc(F)cc1.[NH-]c1ccc(F)cc1 | 34.9% | 9.2% | 5.4% | -8.3% | -4.75% | 24.9%
NC(=O)C1CCc2ccccc2C1 (stereo not drawn) | 0.7% | -15.1% | 2.6% | 3% | -5.15% | -9.45%
C/C(=N/N(C)C)c1ccc(C)cc1 | 20.3% | -5.75% | 3.25% | -26.9% | 0.6% | 12.5%
CCOC(=O)CCC(NC(=O)c1ccc(Nc2cnc3cc(C(F)(F)F)ccc3n2)cc1)C(=O)OCC (stereo not drawn) | 0.1% | -12.8% | -5.85% | 19.9% | 3.4% | -4.65%
Cn1c2ccccc2n2c(=O)c(-c3ccc(Cl)cc3)nnc12 | -4.95% | 10.9% | -5.15% | -6.15% | -11.2% | -35.4%
O=S(=O)(O)C(c1ccccc1)C(O)c1ccccc1 (stereo not drawn) | 0.95% | -8.95% | -14.4% | -25.2% | -20.9% | -0.25%
O=[N+]([O-])c1ccccc1C(Nc1nncs1)Nc1nncs1 | 17.3% | 22.5% | 41.5% | -6.05% | -3.3% | 2.3%
